# KB-3-1 tox – kills parental KB-3-1 adenocarcinoma cells; actives 1.4% (n = 400,000); KB-3-1 viability, CellTiter-Glo ATP luminescence, 72 h; Potency, µM (highest dose often 46.1 µM), hits mostly cytotoxic; also: % is scaled to controls: 0 for no effect and ±100 for the full control effect; nearly all actives have a fitted effect of over 60% in size
#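 72 h, 37 °C compound treatment of KB-3-1 parental cells; CellTiter-Glo added, 10 min, luminescence read. Data corrected against DMSO-only plates and normalized before curve fitting.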
# SW480 rerep – DNA re-replication induction in SW480 cells; SW480 DNA re-replication, Hoechst DNA content imaging, 48 h; Potency, µM (top dose mostly 46.1 µM), without a hit: top-dose re-replication activation, usual class: activators; actives 1.8% (n = 340,000); also: % of control where 0% means no effect; nearly all actives have a fitted effect of over 55% in size
#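 250 cells/well; 23 nL cpd via pin tool; 48 hr, 37 C, 5% CO2; Hoechst 40 min; imager read of total nuclear intensity, ex 405/em 500-530 nm.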
# KB-V1 MDR tox – KB-V1 MDR subline cytotoxicity; KB-V1 MDR cells viability, CellTiter-Glo, 72 h; Potency, µM (highest dose often 46.1 µM), most hits filed as cytotoxic; actives 3.4% (n = 400,000); AID 1347076; also: % is scaled to controls: 0 for no effect and ±100 for the full control effect; nearly all actives have a fitted effect of over 60% in size
#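 Compound-treated KB-V1 multidrug-resistant cells, 72 h, 37 degrees C; viability by CellTiter-Glo. Fitted qHTS curves give the values.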
# ELG1 DNA repair – inhibitors of ELG1-dependent DNA repair in HEK293T cells | actives 2.3% (n = 330,000) | Potency, µM (top dose mostly 46.1 µM), without a hit: at the top dose activity change, negative = inhibition, hits mostly inhibitors | AID 504467 | HEK293T ELG1-luciferase reporter, luminescence, 16 h; DNA damage induced by 5-fluorouridine; also: % is scaled to controls: 0 for no effect and ±100 for the full control effect; nearly all actives have a fitted effect of over 55% in size
#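 In this reporter screen, reduction of luminescence relative to DMSO vehicle indicated activity. Compounds and 5-fluorouridine were added together to 2,000 cells per well, incubated for 16 hr at 37 °C, then developed with ONE-Glo.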
# MCF10A rereplic – inducers of DNA re-replication in MCF 10A breast cells; AID 624296; Potency, µM (titrated, usually from 46.1 µM), without a hit: top-dose activity, positive = re-replication, actives largely listed as activators; actives 2.9% (n = 350,000); MCF 10A DNA re-replication, Hoechst nuclear intensity, 48 h; also: % of control where 0% means no effect; nearly all actives have a fitted effect of over 50% in size
# An asterisk follows results filed as active; i = inactive; ? = inconclusive; . = not tested or not shown; [ ] = remark or other dose. Sampled rows, rich in hits. Any-hit rate of the full collection: about 8.1%. Calls follow the shape of the dose curve; as a rule, active = well fitted curve in the direction sought with a large enough effect; inconclusive = small, poorly fitted or top-dose-only effect, or another doubt; inactive = no such curve, though single readings can be large; an effect the other way counts as inactive or inconclusive. Potency is read from the fitted curve at half-maximal effect.
SMILES,KB-3-1 tox,SW480 rerep,KB-V1 MDR tox,ELG1 DNA repair,MCF10A rereplic
O=C(CCN1CCCC1)c1cccs1,i,103%,i,-9%,23µM*
COC(=O)c1c(NC(=O)c2ccco2)sc2c1CCC2,i,2%,i,14%,?
C=CCn1c(SCC(=O)N2CCc3ccccc3C2)nc2sc(CC)cc2c1=O,i,-1%,i,23µM*,15%
O=C(NC1CC1)c1nc2c(nnn2Cc2ccccc2Cl)c(=O)[nH]1,i,17%,i,?,?
O=C(CCCl)Nc1cc(SCCO)cc([N+](=O)[O-])c1,i,-5%,i,-3%,-5%
O=C(Nc1cccc2cccnc12)c1cccc([N+](=O)[O-])c1,i,-24%,i,?,11%
COc1ccccc1NC(=O)c1sc(NC(=O)c2ccco2)c(C#N)c1C,i,?,i,-11%,16µM*
COCCNC(=O)c1ccc2c(c1)nc(C)n2-c1cccc(F)c1,i,5%,21µM*,?,12%
O=C(COC(=O)c1cccc2c1C(=O)c1ccccc1C2=O)NC1CCCCC1,i,-6%,21µM*,?,85%
COc1ccc(-c2c(S(=O)(=O)c3ccccc3)cnn2-c2ccccc2)cc1,?,2%,23µM*,-6%,-184%[0.0737 µM]
Cc1cc(N2CCN(Cc3ccccc3)CC2)n2nc(C)c(-c3ccccc3)c2n1,i,-11%,?,?,-3%
NC(=O)C1CC(=O)N(c2ccc(OCc3ccc(Cl)c(Cl)c3)cc2)C1 (stereo not given),i,.,i,.,.
CCN(CC)C(=O)C1=C(C)N(CCCN2CCCC2=O)C(=O)C(CC(=O)NC(c2ccccc2)c2ccccc2)C1 (stereo not given),i,.,i,.,.
CSc1ccccc1NC(=O)CO/N=C(\C)c1cc2ccccc2o1,i,0%,i,?,?
Cc1c(NC(=O)/C(C#N)=C/c2ccc(-c3ccc(Cl)c(Cl)c3)o2)c(=O)n(-c2ccccc2)n1C,i,7%,i,21µM*,5%
COc1ccccc1NS(=O)(=O)c1ccc(-c2cnc(C3CC3)o2)cc1,1µM*,0%,?,?,?
COC(=O)c1c(NC(=O)c2nc3nc(C)cc(C(F)F)n3n2)sc2c1CCC2,i,-1%,?,23µM*,39%
COc1ccc(CNC2CC(C)N(C)CC2C)cc1OC (stereo not given),i,1%,i,5%,-12%
Cc1ccccc1Cn1nnc(-c2ccc(F)cc2)n1,i,-3%,i,?,3%
COc1ccc(OC)c(C2NC(=O)N(C)C(C)=C2C(=O)OCc2ccccc2)c1 (stereo not given),i,10%,i,-14%,16%
O=C(CSc1nc(N2CCCCC2)nc(N2CCCCC2)n1)N1CCN(c2ccccc2)CC1,?,-5%,16µM*,?,2%
O=C(CN1C(=O)c2cccc3cccc1c23)N1CCN(c2ccc(F)cc2)CC1,i,?,i,?,11µM*
CSc1ccc(OC2(C)CCN(Cc3ccc(-c4ccccn4)cc3)C2)cc1 (stereo not given),i,.,i,.,.
O=c1c2c(ncn2C2CCCC2)n(Cc2ccccc2)c(=O)n1CCOc1ccccc1,i,0%,?,?,16%
O=C1Nc2cc(Cl)ccc2Oc2cc(Oc3ccccc3)ccc21,i,.,?,.,.
SMILES,KB-3-1 tox,SW480 rerep,KB-V1 MDR tox,ELG1 DNA repair,MCF10A rereplic
COc1cccc(NC(=O)Cn2c(=O)n(-c3ccc(C)cc3)c(=O)c3ccc(C(=O)NCc4ccco4)cc32)c1,i,.,i,.,.
Cc1ccc(C(=O)Nc2nnc(SCC(=O)N3CCCc4ccccc43)s2)cc1,i,4%,23µM*,?,?
Cc1ccc2c(c1)NC(=O)[C@@]1(C)[C@@H](c3ccccc3)[C@H]3COc4ccccc4[C@@H]3N1C2=O,i,2%,i,-6%,-8%
CN(C)c1ccc(NC(=O)Nc2nc(C(N)C3CCCCC3)cs2)cc1 (stereo not given),i,.,i,.,.
CC(C)c1ccc(S(=O)(=O)Nc2ccc3c(c2)OCO3)cc1,i,-3%,i,?,2%
COc1ccccc1CNS(=O)(=O)c1ccc(S(=O)(=O)NC2CC2)cc1,i,?,i,0%,-9%
COc1cccc(CC(=O)Nc2nc(C)cs2)c1,i,-5%,i,15%,1%
Fc1ccc(NC(=S)N/N=C/c2ccc(F)c(F)c2)cc1,i,-5%,i,14%,-3%
CC[N+](CC)(CC#Cc1ccccc1)CC#Cc1ccccc1,8.2µM*,15%,i,?,5%
Cc1cc(C)nc(NN=C(c2ccccc2)c2ccccc2)n1,i,10µM*,i,?,?
COCCNS(=O)(=O)c1ccc(OCC(=O)OC)c(Cl)c1,i,-15%,i,20%,0%
O=C(CNC(=O)C1CCCCC1)OCC(=O)c1ccc2c(c1)CCC2,?,.,i,.,.
CC(C)Oc1ccc(C(=O)OCC(=O)NC2CCCCCC2)cc1,i,-14%,i,-5%,-3%
O=c1[nH]c(C2CCN(S(=O)(=O)Cc3ccccc3)CC2)nc2c1nnn2Cc1ccccc1,i,-7%,i,23µM*,10%
COc1cc(/C=N/OCC(=O)NC23CC4CC(CC(C4)C2)C3)ccc1OCc1ccccc1,?,?,?,-22%,21µM*
c1ccc(-c2nc(SCc3nc4ccccc4[nH]3)c3oc4ccccc4c3n2)cc1,i,7%,i,?,?
CCOC(=O)N1CCN(C(c2ccnc3ccccc23)c2nnnn2-c2ccc3c(c2)OCCO3)CC1 (stereo not given),?,.,18µM*,.,.
Cn1nnnc1Sc1ncnc2scc(-c3cccc4c3sc3ccccc34)c12,21µM*,?,?,?,?
N/C(=N\N=Cc1ccc2c(c1)OCO2)NN=Cc1ccc2c(c1)OCO2,?,?,?,.,23µM*
CCOc1ccc2oc(C(=O)N(C)CCc3ccc(OC)c(OC)c3)c(C)c2c1,i,-17%,i,18µM*,13%

# High-throughput results: PubChem BioAssay, National Center for Advancing Translational Sciences (NCATS)
